Results: PubChem BioAssay (NCI)
Compounds without any hit were thinned out: in the full panel of roughly 83,000, 20% have a hit.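 Single-dose data. Exposure time 48 hours. Values below 10 considered active.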 Unmarked numbers belong to inactive results. Activity calls are given as the source filed them.

Tested on: HL-60(TB) leukemia
Test: NCI-60 one-dose screen, 48 h (100 = growth as untreated, 0 = no growth, -100 = all killed)
Conditions: 10 µM unless noted

| SMILES | growth |
| --- | --- |
| CSc1nc(N)c2c(n1)NC(c1ccccc1)C1CCc3ccccc3C1=N2 (stereo unspecified) | 26.4% |
| O=S(=O)(NCCCNc1nccc(-c2c(-c3ccc(F)cc3)nc3sccn23)n1)c1ccc(F)cc1 | 35.5% |
| CCOC(=O)CNC(=O)C1(NC(=O)CNC(=O)OCc2ccccc2)CCCC1 | 87.5% |
| CCN(CC)CCNc1ccc(N=Nc2cnc3ccccc3c2)c2ccccc12 | -72.2% (active) |
| COc1cc2c(cc1OC(C)=O)C(=O)CCCC2 | 143% |
| CCc1oc2ccccc2c1C(=O)c1cc(Br)c(O)c(Br)c1 | 53% |
| COc1ccc(/C=N/Nc2c3ccccc3nc3ccccc23)cc1 | 92.9% |
| CCN(CC)CCN1C(=O)c2cccc3c(/C=C/CN4C(=O)c5cccc6cccc(c56)C4=O)ccc(c23)C1=O | 83.4% |
| O=C1NN(C(=O)c2ccc(Cl)cc2)C(c2ccccc2)=N/C1=C\c1cn(-c2ccccc2)nc1-c1ccccc1 | 94.5% |
| O=c1[nH]cnc2nc[nH]c12 | 117% |
| COc1cc2c3cc1Oc1c(OC)c(OC)cc4c1C(Cc1ccc(O)c(c1)Oc1ccc(cc1)CC3N(C)CC2)N(C)CC4 (stereo unspecified) | -32.4% (active) |
| O=C1Nc2ccccc2C12C=C(c1ccccc1)Nc1c2c(-c2ccccc2)nn1-c1ccccc1 (stereo unspecified) | 5.77% (active) |
| CC1(C)CC[C@]2(C(=O)O)CC[C@]3(C)C(=CC[C@@H]4[C@@]5(C)C[C@@H](Cc6cn([C@@H]7O[C@H](CO)[C@@H](O)[C@H](O)[C@H]7O)nn6)[C@H](O)C(C)(C)[C@@H]5CC[C@]43C)[C@@H]2C1 | 93.4% |
| COc1ccccc1/C=C/C(=O)c1ccccc1 | 51.8% |
| CCOC(=O)/C(=C\c1ccc2ccccc2c1)P(=O)(OCC)OCC | 8.83% (active) |
| COc1cccc(/C=C2\COc3ccc(O)cc3C2=O)c1OC | -14.5% (active) |
| CCCn1c(=S)sc2c1nc(C)n1c(Nc3ccccc3)nnc21 | 45.3% |
| CCOC(=O)NCCCC(=O)NCCc1ccccc1 | 102% |
| Nc1ccc(Cl)c([N+](=O)[O-])c1 | 118% |
| Nc1ccccc1SC1CC(=O)N(c2ccc(Cl)c(Cl)c2)C1=O (stereo unspecified) | 139% |
| CN(C)CCN1C(=O)c2cccc3c(N)ccc(c23)C1=O | -6.78% (active) |
| Cc1ccc(CNc2c3ccccc3nc3cc(NC(=O)CCN4CCCC4)ccc23)cc1 | -64.3% (active) |
| CC(C)C1=C[C@@]23CC[C@H]4[C@](C)(COCCC#N)CCC[C@]4(C)[C@H]2C[C@@H]1[C@@H]1[C@H]3[C@@H](OCCC#N)CC[C@@H]1OCCC#N | -42.7% (active) |
| COc1ccc(/C(C)=C(\c2ccc(Cl)cc2)c2ccc(OCCCN(C)C)cc2)cc1F | 66.2% |
| COc1cc2cc(Oc3ccc(NC(=O)Nc4ccc(Cl)c(C(F)(F)F)c4)cc3)c(C)nc2cc1OCCN1CCOCC1 | 11% |
| COc1ccccc1CNCCCN1C(=O)c2ccc3c4c(ccc(c24)C1=O)C(=O)N(CCCNCCCN)C3=O | -42.3% (active) |
